Laboratory results from the supplement of paper PMC6555819.

Legend:
Test in all cases: PBM binding z-score (relative to random genomic background probes); higher = stronger binding; sequences stand for … in GC…GCGATTGACAGCGTAGAATGAAGG
[1] = tested on: FXR:RXRa (NR concentration 270 nM, RXRa partner concentration 90 nM)
Outline: (§1)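 Custom Agilent 4×180K protein-binding microarrays carried double-stranded probes. Their 34-nt variable regions held direct-repeat seeds, single-nucleotide variants, half-site ablations and random human genomic background sequences. Arrays were incubated 1 h with ligand-free nuclear receptor dimers in PBS pH 7.4, 2% milk, 0.02% Triton X-100, 1 mM DTT, 0.2 mg/mL BSA and 0.4 mg/ml salmon testes DNA. Antibodies against each partner (one per run) detected binding, and scanned fluorescence was regression-normalized. Binding z-scores use random background probes as reference.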

[2] = tested on: LXRa:RXRa (NR concentration 270 nM, RXRa partner concentration 90 nM)
Outline: as §1

[3] = tested on: LXRa homodimer (NR concentration 270 nM)
Outline: as §1

[4] = tested on: LXRb:RXRa (NR concentration 270 nM, RXRa partner concentration 90 nM)
Outline: as §1

[5] = tested on: LXRb homodimer (NR concentration 270 nM)
Outline: as §1

[6] = tested on: PPARa:RXRa (NR concentration 270 nM, RXRa partner concentration 90 nM)
Outline: as §1

[7] = tested on: PPARg:RXRa (NR concentration 180 nM, RXRa partner concentration 90 nM)
Outline: as §1

[8] = tested on: PPARg:RXRa 270nM:90nM, anti-RXR (NR concentration 270 nM, RXRa partner concentration 90 nM)
Outline: as §1

[9] = tested on: PPARg:RXRa 30nM:10nM, anti-RXR (NR concentration 30 nM, RXRa partner concentration 10 nM)
Outline: as §1

[10] = tested on: PPARg:RXRa 90nM:30nM, anti-RXR (NR concentration 90 nM, RXRa partner concentration 30 nM)
Outline: as §1

| Sequence | PBM binding z-score [1] | PBM binding z-score [2] | PBM binding z-score [3] | PBM binding z-score [4] | PBM binding z-score [5] | PBM binding z-score [6] | PBM binding z-score [7] | PBM binding z-score [8] | PBM binding z-score [9] | PBM binding z-score [10] |
| --- | --- | --- | --- | --- | --- | --- | --- | --- | --- | --- |
| GGAACGAGGGCATTCGAGTTGAGAGCATGGCGAT | 1.64 | 1.88 | -0.277 | 0.172 | -0.777 | 1.5 | 0.715 | 1.11 | -0.289 | 0.498 |
| CTACCAACGTGAACAAGGTCGTTGATTACTATTC | 0.409 | 0.657 | 0.667 | 1.48 | 0.184 | 1.22 | 0.42 | 0.167 | -0.0638 | 0.0634 |
| CTCGAAAGGTCGTGCGCAGGTGAGTATACCAAAC | 5.71 | 4.35 | 0.33 | 3.84 | 0.153 | 5.58 | 3.34 | 4.47 | 1.36 | 2.98 |
| TCTTGTAGATCAATAAAGGTTAAGAAAGTGCGCT | 1.03 | 4.33 | 0.774 | 2.36 | 0.274 | 2.32 | 0.49 | 2.26 | 2.99 | 2.82 |
| CGTCCAAGATCAAGGTCAGTGAAAGAGACTCGAA | 1.53 | 1.53 | 0.459 | 1.7 | -0.296 | 2.7 | 0.906 | 1.19 | 0.0233 | 0.76 |
| CCTCGGAGGACAACTGGAGGTCAGAGCTGCCAGA | 1.53 | 3.1 | 5.05 | 1.94 | -0.251 | 1.99 | 0.231 | 0.569 | -0.723 | 0.0567 |
| ATAATGAGGTTACCAAAGATCAGGGAAACGCTTG | 1.8 | 6.12 | 0.166 | 3.15 | 0.596 | 3.37 | 3.17 | 3 | 1.2 | 2.35 |
| TAGCCTAGGTCATGGGCCAGGATACCACGCGAAC | 4.32 | 3.44 | 0.422 | 2.16 | -0.43 | 4.16 | 3.93 | 3.93 | 1.12 | 2.85 |
| GCTAGCAGGCCATTTGGGTCACTCATTGACGGGC | 0.033 | -0.0107 | -0.528 | -0.128 | -0.903 | 1 | 0.357 | 0.27 | -0.512 | -0.18 |
| ATCAAAAGGTCGTGAGGTGAGTATACAGAAAGGC | 5.1 | 4.46 | 0.539 | 3.63 | 1.22 | 5.2 | 4.38 | 4.66 | 1.92 | 3.33 |
| CGAACGAGGGCATAAGTTGATAGCAAATGCCGAT | 0.0955 | -0.0152 | -0.319 | 0.143 | -0.74 | 1.49 | 1.93 | 2.59 | 0.799 | 2.34 |
| CAAACTGGGTCAAAGGTCAAAGTCGAGCCAACCA | 7.83 | 7.07 | 4.88 | 6.89 | 2.4 | 7.41 | 14.1 | 11.2 | 13.5 | 13 |
| ATCTCTAGGTATAGTTCAGTGAAAGATCGATAGA | 0.622 | 1.11 | 0.814 | 0.685 | 1.21 | 0.726 | 0.816 | 1.55 | 0.666 | 1.4 |
| TCTTGTAGATCAGCAGGTTAAGATAGCTGGCCAA | -0.0531 | 0.217 | -0.176 | 0.312 | -0.375 | 0.692 | -0.179 | 1.28 | 2.71 | 1.95 |
| TAGCCTGGGTCAGATCGGGCCAGTATACGCTATA | 1.63 | 0.208 | -0.918 | 0.153 | -0.84 | 1.32 | 0.579 | 0.64 | -0.488 | 0.167 |
| AGAATGAGGTTATTAAGATAAGGGAATTGCGGTC | 1.33 | 1.59 | -0.0371 | 1.08 | -0.0386 | 2.64 | 1.47 | 1.65 | 0.732 | 0.962 |
| AGTCACAGTTCACTAGGTAACGTAAGATTCAGCT | 0.936 | 1.66 | 0.659 | 1.19 | 0.166 | 2.84 | 2.96 | 3.17 | 1.06 | 2.12 |
| ATCTCTAGGTAACCAAGTTCAGTTAATGCCGAAC | 0.988 | 1.26 | 1.38 | 1.11 | 0.875 | 1.31 | 0.806 | 1.1 | 0.448 | 0.659 |
| GCGACTGAGGCAAAGCAGGTTACCATAAGGTTGG | -0.391 | -0.493 | -0.444 | -0.567 | -1.32 | -0.0233 | 0.328 | -0.42 | -0.736 | -0.693 |
| ACAGACCGGTGATGAAGGTAACTCAGGCTATCAT | -0.208 | -0.192 | -0.177 | -0.283 | -0.429 | -0.318 | 0.549 | 0.0547 | -0.0977 | -0.129 |
| CGAACCAGGTCAGAACAGGACAGTGAAGGATGAT | 2.83 | 1.68 | 0.0841 | 0.939 | -0.216 | 2.43 | 2.14 | 1.88 | 0.485 | 1.32 |
| TAGCCTAGGTCATTCGGGCCAGTATAGTGTCGGC | 4.65 | 3.71 | 1.53 | 2.35 | 0.458 | 3.55 | 1.61 | 2.21 | -0.0237 | 1.26 |
| GCTATTAGTTGAAAGTGCAACCGAATGATTCTCG | 0.0358 | 0.479 | 0.0569 | 0.177 | 0.0186 | 1.33 | 1.28 | 2.92 | 1.24 | 2.72 |
| CGTCAAAGTTCAGGGTAACGTAACAGAAAGCAGC | 4.15 | 3.51 | 1.23 | 2.3 | 0.634 | 3.48 | 3.14 | 3.57 | 1.26 | 2.42 |
